# Shown is part of a subset that was picked to be rich in hits.
# Shiga inhibitor – Shiga toxin inhibition; Vero cells, Shiga toxin protein synthesis inhibition reporter; inhibition, % at 38.7 µM; 290,000 tested, 9.2% active; in the data active = inhibition mostly above about 28%, no sharp cut-off; inactive = mostly below about 43%; note: 0% is about no effect
# Cycloheximide cs – counter-screen hit for Shiga toxin inhibitors, cycloheximide; max response, %; cell reporter, cycloheximide protein synthesis inhibition counterscreen; 300,000 tested, 12% active; AID 2314; in the data active = max response mostly above about 13%, no sharp cut-off; inactive = mostly below about 14%; note: read at 38.3 µM for the half of the compounds with a filed dose; 0% is about no effect
# AMA1-RON2 inh – inhibitors of Plasmodium falciparum AMA1-RON2 interaction. 360,000 tested, 0.2% active. Potency, µM (titrated, usually from 58.2 µM), inactives show at the highest dose activity change, negative = inhibition, most hits filed as inhibitors. AlphaScreen AMA1-biotinylated RON2 peptide binding;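 note: potency is the fitted concentration of half-maximal effect; 0% = vehicle wells and -100% = peptide control; nearly all actives have a fitted effect of over 45% in size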
#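 AMA1 (3D7) with his tag at 25 nM final met compounds first, then biotinylated RON2 peptide at 25 nM; detection used donor plus acceptor beads, 10 µg/mL apiece, read by AlphaScreen after 30 min at room temperature.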
# AmpC inh detg – blocks E. coli AmpC beta-lactamase in detergent assay. P00811. AmpC hydrolysis of nitrocefin, absorbance 480 nm, 0.01% Triton. Potency, µM (titrated, usually from 114 µM), for the others: at the top dose activity change, negative = inhibition, most hits filed as inhibitors. 370,000 tested, 0.041% active. AID 485294;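 note: potency is the fitted concentration of half-maximal effect; 0% = no-compound wells and -100% = no-enzyme wells; nearly all actives have a fitted effect of over 25% in size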
# Target sequence (P00811 whole entry, looked up): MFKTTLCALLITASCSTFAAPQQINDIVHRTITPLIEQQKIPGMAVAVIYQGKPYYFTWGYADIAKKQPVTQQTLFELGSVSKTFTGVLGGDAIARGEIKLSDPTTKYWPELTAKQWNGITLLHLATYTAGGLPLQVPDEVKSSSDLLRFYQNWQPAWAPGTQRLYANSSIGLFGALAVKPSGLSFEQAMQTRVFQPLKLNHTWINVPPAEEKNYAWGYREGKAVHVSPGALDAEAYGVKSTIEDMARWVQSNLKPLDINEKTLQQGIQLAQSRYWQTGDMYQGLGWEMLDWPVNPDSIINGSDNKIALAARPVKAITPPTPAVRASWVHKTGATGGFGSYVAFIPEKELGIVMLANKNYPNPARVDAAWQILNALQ
#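 AmpC (5.3 nM in the dispensed reagent) in 20 mM phosphate pH 7.0 with 0.01% (detergent screen) or 0.0001% Triton X-100 was preincubated with compounds for 15 min at room temperature. Nitrocefin was then added from an 800 uM solution, and hydrolysis was followed at 480 nm.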
# SARS PLP yeast – SARS-CoV PLP inhibition in yeast. S. cerevisiae expressing SARS-CoV PLpro, growth rescue. Potency, µM (titrated, usually from 32.9 µM), for the others: top-dose activity, positive = growth rescue, usual class: activators. 330,000 tested, 0.19% active; calls by dose curve; note: potency is the fitted concentration of half-maximal effect; 0% is about no effect; nearly all actives have a fitted effect of over 55% in size
# AmpC no deterg – blocks E. coli AmpC beta-lactamase in detergent-free assay; Potency, µM (titrated, usually from 57.1 µM), for the others: at the top dose activity change, negative = inhibition, usual class: inhibitors; 330,000 tested, 0.52% active; AID 485341; P00811; AmpC nitrocefin hydrolysis, absorbance 480 nm, 0.0001% Triton;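 note: potency is the fitted concentration of half-maximal effect; plate controls were no compound for no effect and no enzyme for full effect; nearly all actives have a fitted effect of over 20% in size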
#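 20 mM phosphate pH 7.0 + 0.01% (detergent screen) or 0.0001% Triton X-100; 5.3 nM AmpC reagent; cpd preinc 15 min RT; nitrocefin (800 uM stock) to start; A480 q20 s × 4 min; Activity was normalised to no-enzyme and no-compound control wells.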
# An asterisk follows results filed as active; ? = inconclusive; . = no result shown; + = active, no number; [ ] = remark or other dose. Unless noted, calls come from the whole dose curve; as a rule, active = well fitted curve in the direction sought with a large enough effect; inconclusive = small, poorly fitted or top-dose-only effect, or another doubt; inactive = no such curve, though single readings can be large; an effect the other way counts as inactive or inconclusive.
SMILES,Shiga inhibitor,Cycloheximide cs,AMA1-RON2 inh,AmpC inh detg,SARS PLP yeast,AmpC no deterg
O=C1/C(=C/c2ccco2)CCC1C1CCCC1 (stereo not given),127*,53*,7%,-12%,-7%,-12%
Cc1ccc(S(=O)(=O)C2(C(=O)Nc3cccnc3)CC2)cc1,14,-1,-3%,?,8%,?
Cc1cccc(N2CCN(S(=O)(=O)c3cc(Br)cc4c3N(C(=O)C3CC3)CC4)CC2C)c1 (stereo not given),.,.,.,-5%,.,.
COc1cccc(/C=N/N2C(=O)CSC2=S)c1O,45*,32*,-4%,-15%,7%,-33%
O=C(Nc1ccccc1)Nc1cccc(-c2nnco2)c1,48*,20*,21%,1%,-1%,-24%
N#CCCN/N=C(/Cc1nc2ccccc2[nH]1)c1cccc(Cl)c1,99*,43*,29%,6%,6%,-28%
Cc1ccc(NC(=O)c2cc(-c3cccs3)on2)cc1,131*,38*,2%,-1%,4%,-29%
CC(C)N1CCc2c(sc(NC(=S)NC(=O)c3ccccc3)c2C#N)C1,39*,45*,-10%,-12%,-2%,23%
CC1CCN(C(=O)c2ncn(Cc3ccccc3)c2C(=O)N2CCC(C)CC2)CC1,.,.,-2%,.,2%,55%
NC(=O)CC(NC(=O)Cc1cccc2ccccc12)c1ccc(N2CCC(Br)CC2)c([N+](=O)[O-])c1 (stereo not given),-7,-4,-2%,4%,3%,46%
CC1=C(C)CC2(SC1)C(=O)N(c1ccccc1)N=C2N (stereo not given),48*,23*,-10%,7%,2%,-14%
O=c1ccc2nc3ccccc3sc-2c1,.,.,14µM*,.,.,.
O=C(c1cc(F)c(F)cc1Cl)N1CCOCC1,-6,-1,0%,-15%,0%,-5%
Cc1ccc(C2=NNC(C(O)C(O)C(O)CO)S2)cc1 (stereo not given),61*,57*,25%,?,1%,-26%
CC(=O)Nc1ccccc1-c1ccc(C)o1,16,16*,-9%,-16%,5%,-16%
O=C1/C(=C/c2cccs2)NC(=S)N1C1CC1,+,15,-5%,0%,0%,-19%
CN(C)c1ccc(C=NNC(=O)c2cccnc2)cc1,.,.,18%,.,.,.
N#C/C(=C\c1c(N2CCN(c3ccccc3)CC2)nc2ccccn2c1=O)S(=O)(=O)c1ccccc1,-9,-4,-6%,-3%,-11%,-11%
CCN1C[C@@]2(COC)C3[C@@H](OC)[C@H]4[C@@H]1[C@@]3(C1C[C@H]3[C@H](OC(=O)c5ccccc5)C1[C@]4(OC(C)=O)C[C@H]3OC)[C@@H](OC)C[C@H]2O (stereo not given in full),.,.,-5%,.,.,.
O=C(Nc1ncccc1O)c1ccc2c(c1)OCO2,.,.,24%,-12%,2%,-20%
Cc1ccc(S(=O)(=O)c2cn(C)c3cc(N4CCOCC4)c(F)cc3c2=O)c(C)c1,.,.,.,20%,.,.
O=C(N/N=C\c1cn[nH]c1-c1ccccc1)c1cccs1,+,40*,1%,-4%,-28%,-41%
CCN(CC)C(=N)/C(C#N)=N/Nc1ccccc1,93*,39*,-6%,-6%,0%,4%
Cc1ccccc1-c1noc(-c2cc(-c3ccc(F)cc3)n[nH]2)n1,.,.,.,5%,.,.
CC(=O)c1ccc(N2CCCCCC2)c(F)c1,29,13,9%,-9%,-1%,-17%
SMILES,Shiga inhibitor,Cycloheximide cs,AMA1-RON2 inh,AmpC inh detg,SARS PLP yeast,AmpC no deterg
Cc1ccc(NC(=O)CN2CCCCCC2)cc1Br,73,19*,3%,-4%,6%,-28%
N/C(=N\OC(=O)CCCc1ccccc1)c1cccc([N+](=O)[O-])c1,-5,7,-9%,0%,-58%,-40%
Fc1ccc2nc(N3CCCC3)sc2c1,85*,44*,16%,3%,2%,-25%
O=C1CN(C(=O)COC(=O)CCC(=O)c2ccc3c(c2)OCCO3)c2ccccc2N1,35,19*,-4%,?,2%,-32%
CC(Oc1ccc(Cl)cc1Cl)C(=O)Nc1ccc(N2CCN(C)CC2)cc1 (stereo not given),-12,-2,-17%,-9%,0%,-3%
COc1ccc(-c2noc(-c3cc(-c4ccc(F)cc4)n[nH]3)n2)cc1,.,.,.,4%,.,.
Cc1ccc2oc(-c3cccc(NC(=S)NC(=O)c4cccs4)c3)nc2c1,24*,41*,19%,-8%,4%,-10%
O=C(O)c1ccc(-c2nnc(-c3ccccc3)o2)cc1,42*,27*,3%,-13%,-2%,-3%
Cc1ccc(-c2c(C(=O)N/N=C/c3c[nH]c4ccccc34)nnn2-c2nonc2N)cc1,4,22*,80%,-1%,-7%,?
O=c1c2ccccc2oc2cc(NCCCn3ccnc3)ccc12,24*,24*,30%,-11%,-12%,-4%
O=C(Nc1ccn(Cc2ccc(Cl)cc2)n1)c1ccccc1,90*,21*,-11%,-9%,-1%,-23%
O=Cc1c(-c2ccc(F)cc2)nc2ccccn12,32,26,-5%,2%,-1%,-12%
CN(CC12CC3CC(CC(C3)C1)C2)C(=O)c1ccco1,.,.,8%,.,.,.
COc1ccc(C(=O)N2CCN(S(=O)(=O)c3ccc(Cl)cc3)CC2)cc1S(=O)(=O)N1CCOCC1,.,.,-10%,.,.,.
COC(=O)c1ccc(N2CCc3ccccc32)c([N+](=O)[O-])c1,5,9,13µM*,-12%,-4%,-24%
C=CCN1C(=O)CS/C1=C(\C#N)S(=O)(=O)c1ccc(C)cc1,-21,-3,-7%,-12%,13%,14µM*
CC(=O)c1ccc(N2CCCCC2)c(F)c1,-5,16*,-16%,-3%,0%,-8%
CCc1ccccc1NC(=O)N1CCc2ccccc21,53*,16*,2%,1%,-2%,-17%
Cc1ccc(/C=N/NC(=O)c2ccccn2)o1,47*,42*,92%,-8%,3%,-10%
Cc1ccc(OCCNS(=O)(=O)c2cccs2)cc1,56,44*,-5%,?,6%,-27%
COc1ccc(C2SCCN2C(=S)Nc2ccc(Cl)cc2)cc1 (stereo not given),24,29*,-3%,-13%,-33%,-46%
Cc1ccc2oc(-c3ccco3)nc2c1,101*,42*,1%,-14%,-5%,-3%
Cc1ccc(C(=O)NC2=NCCS2)cc1,85*,34*,.,-8%,-2%,-20%
Cc1cc(C)n(-c2nc(SCC(=O)O)c3c4c(sc3n2)CCCC4)n1,11,5,.,-3%,0%,-26%
